# Substitutions are numbered along the chain they refer to. Numbers in names are those of the source.
# B1: OT49.12 (dsDNA)
# DNA 1: GATGATAGCAAATTCCCCTTATGCTCTTAC
# DNA 2: GTAAGAGCATAAGGGGAATTTGCTATCATC
# B2: ossB45 (dsDNA)
# DNA 1: AATATGGGGTCATATT
# DNA 2: AATATGACCCCATATT
# B3: ossA49-15 (dsDNA)
# DNA 1: TTTATGATATCACTTT
# DNA 2: AAAGTGATATCATAAA
# B4: ossA45-2 (dsDNA)
# DNA 1: AATGTGGGGTCACTTT
# DNA 2: AAAGTGACCCCACATT
# B5: OTUNa For/Rev_15 (dsDNA)
# DNA 1: TGGCTTCGCCAGATTACCCATTATAAAATG
# DNA 2: CATTTTATAATGGGTAATCTGGCGAAGCCA
# B6: ossA45-5 (dsDNA)
# DNA 1: ATTGAGGGGTCACTTT
# DNA 2: AAAGTGACCCCTCAAT
# B7: ossA45-13 (dsDNA)
# DNA 1: ATTGTGGGGTCAGTTT
# DNA 2: AAACTGACCCCACAAT
# B8: OT45.4 (dsDNA)
# DNA 1: TTTATTGTGGGGTCACTTTAAATTCTTTAA
# DNA 2: TTAAAGAATTTAAAGTGACCCCACAATAAA
# B9: ossA45-3 (dsDNA)
# DNA 1: ATAGTGGGGTCACTTT
# DNA 2: AAAGTGACCCCACTAT
# B10: OTUNa For/Rev_14 (dsDNA)
# DNA 1: TTGAAATATCTGGCTTCGCCAGATTACCCA
# DNA 2: TGGGTAATCTGGCGAAGCCAGATATTTCAA
# B11: ossA49 (dsDNA)
# DNA 1: TTTATGATATCACTAT
# DNA 2: ATAGTGATATCATAAA
# B12: ossA49-4 (dsDNA)
# DNA 1: TTTTTGATATCACTAT
# DNA 2: ATAGTGATATCAAAAA
# B13: OTUNa For/Rev_13 (dsDNA)
# DNA 1: TTTAAAACCCTTGAAATATCTGGCTTCGCC
# DNA 2: GGCGAAGCCAGATATTTCAAGGGTTTTAAA
# B14: ossA45-1 (dsDNA)
# DNA 1: TTTGTGGGGTCACTTT
# DNA 2: AAAGTGACCCCACAAA
# B15: ossA49-12 (dsDNA)
# DNA 1: TTTATGATATCTCTAT
# DNA 2: ATAGAGATATCATAAA
# B16: OT45.9 (dsDNA)
# DNA 1: TTGCCAGCCACCCCATAAAATATGGGGTCA
# DNA 2: TGACCCCATATTTTATGGGGTGGCTGGCAA
# B17: ossA45-14 (dsDNA)
# DNA 1: ATTGTGGGGTCACATT
# DNA 2: AATGTGACCCCACAAT
# B18: ossA49-2 (dsDNA)
# DNA 1: TATATGATATCACTAT
# DNA 2: ATAGTGATATCATATA
# B19: ossA49-1 (dsDNA)
# DNA 1: ATTATGATATCACTAT
# DNA 2: ATAGTGATATCATAAT
# B20: ossB408 (dsDNA)
# DNA 1: TAATAGGTGGCAAATT
# DNA 2: AATTTGCCACCTATTA
# B21: ossA49-5 (dsDNA)
# DNA 1: TTTAAGATATCACTAT
# DNA 2: ATAGTGATATCTTAAA
# B22: ossAUNa (dsDNA)
# DNA 1: GTGACCCCCATAAGAT
# DNA 2: ATCTTATGGGGGTCAC
# B23: OT49.4 (dsDNA)
# DNA 1: GTTTTTATGATATCACTATGAAATGTCCTA
# DNA 2: TAGGACATTTCATAGTGATATCATAAAAAC
# B24: OT45.11 (dsDNA)
# DNA 1: TATGGGGTCATATTTCCCTTATGCTCTTAC
# DNA 2: GTAAGAGCATAAGGGAAATATGACCCCATA
# B25: ossA45 (dsDNA)
# DNA 1: ATTGTGGGGTCACTTT
# DNA 2: AAAGTGACCCCACAAT
# B26: OT45.10 (dsDNA)
# DNA 1: CCCCATAAAATATGGGGTCATATTTCCCTT
# DNA 2: AAGGGAAATATGACCCCATATTTTATGGGG
# B27: OT49.10 (dsDNA)
# DNA 1: CTATCATTGTCCGATGATAGCAAATTCCCC
# DNA 2: GGGGAATTTGCTATCATCGGACAATGATAG
# B28: ossA45-15 (dsDNA)
# DNA 1: ATTGTGGGGTCACTAT
# DNA 2: ATAGTGACCCCACAAT
# B29: ossA45-4 (dsDNA)
# DNA 1: ATTCTGGGGTCACTTT
# DNA 2: AAAGTGACCCCAGAAT
# B30: ossA45 C11G (dsDNA)
# DNA 1: ATTGTGGGGTGACTTT
# DNA 2: AAAGTCACCCCACAAT
# B31: ossA45-10 (dsDNA)
# DNA 1: ATTGTGGGGACACTTT
# DNA 2: AAAGTGTCCCCACAAT
# B32: ossA49-16 (dsDNA)
# DNA 1: TTTATGATATCACTAA
# DNA 2: TTAGTGATATCATAAA
# B33: ossA49-13 (dsDNA)
# DNA 1: TTTATGATATCAGTAT
# DNA 2: ATACTGATATCATAAA
# B34: ossA45-9 (dsDNA)
# DNA 1: ATTGTGGGCTCACTTT
# DNA 2: AAAGTGAGCCCACAAT
# B35: ossA45-12 (dsDNA)
# DNA 1: ATTGTGGGGTCTCTTT
# DNA 2: AAAGAGACCCCACAAT
# B36: ossBUNa (dsDNA)
# DNA 1: AAAATGGGTACATATT
# DNA 2: AATATGTACCCATTTT
# B37: OT45.3 (dsDNA)
# DNA 1: GACACTATAGTTTATTGTGGGGTCACTTTA
# DNA 2: TAAAGTGACCCCACAATAAACTATAGTGTC
# B38: OT49.11 (dsDNA)
# DNA 1: CCGATGATAGCAAATTCCCCTTATGCTCTT
# DNA 2: AAGAGCATAAGGGGAATTTGCTATCATCGG
# B39: ossA45-16 (dsDNA)
# DNA 1: ATTGTGGGGTCACTTA
# DNA 2: TAAGTGACCCCACAAT
# B40: OT49.3 (dsDNA)
# DNA 1: GACACTAGGTGTTTTTATGATATCACTATG
# DNA 2: CATAGTGATATCATAAAAACACCTAGTGTC
# B41: ossA49-14 (dsDNA)
# DNA 1: TTTATGATATCACAAT
# DNA 2: ATTGTGATATCATAAA
# B42: OT45.5 (dsDNA)
# DNA 1: GGTCACTTTAAATTCTTTAAAACCCTTGAA
# DNA 2: TTCAAGGGTTTTAAAGAATTTAAAGTGACC
# B43: ossA49-3 (dsDNA)
# DNA 1: TTAATGATATCACTAT
# DNA 2: ATAGTGATATCATTAA
# Biological target: T1, SmpO49 (Staphylococcus aureus plasmid pWBG749, UniProt UPI0001BEA96A 1-84)
# T1 sequence: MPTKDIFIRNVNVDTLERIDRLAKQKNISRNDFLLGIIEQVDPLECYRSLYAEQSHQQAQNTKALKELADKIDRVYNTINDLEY
# Test: SPR (ReDCaT); 150 mM NaCl; 10 mM HEPES, 3 mM EDTA, 0.05% Tween 20, NaCl 150 mM (SmpO49 screens), 300 mM (SmpO45, SmpO408, SmpOUNa screens) or 250 mM (Table S4); pH and temperature not stated; protein 1 uM; high values mean tight binding
# Conditions: protein: recombinant; tags: His6-TEV, cleaved; chain copies: 4
# Summary of the method: (§1)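 Tag-cleaved protein, expressed in E. coli BL21(DE3)pLysS and purified by nickel-affinity and size-exclusion chromatography, was screened on a Biacore T200 SA chip by reusable DNA capture. OriT oligonucleotides were captured at 1 μM on Fc2, with a control linker on Fc1. Protein at 1 μM was injected at 30 μl/min (60 s contact, 60 s dissociation) in 10 mM HEPES, 150 mM NaCl, 3 mM EDTA, 0.05% Tween 20. DNA binding is reported as %Rmax.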
row,Binder,binding signal
1,B1,0.431 ± 0.0378 %Rmax
2,B3,26.8 ± 1.07 %Rmax
3,B11,26 ± 1.13 %Rmax
4,B12,12.1 ± 1.41 %Rmax
5,B15,5.13 ± 0.452 %Rmax
6,B18,26.3 ± 1.74 %Rmax
7,B19,26.7 ± 1.94 %Rmax
8,B21,6.94 ± 0.948 %Rmax
9,B23,17 ± 0.325 %Rmax
10,B27,0.584 ± 0.045 %Rmax
11,B32,24.8 ± 1.07 %Rmax
12,B33,18.1 ± 1.02 %Rmax
13,B38,0.467 ± 0.033 %Rmax
14,B40,18.8 ± 0.402 %Rmax
15,B41,24.9 ± 1.06 %Rmax
16,B43,26.8 ± 1.8 %Rmax

# Biological target: T2, SmpO45 (Staphylococcus aureus plasmid pWBG745, UniProt UPI0001BEA8D3 1-84)
# T2 sequence: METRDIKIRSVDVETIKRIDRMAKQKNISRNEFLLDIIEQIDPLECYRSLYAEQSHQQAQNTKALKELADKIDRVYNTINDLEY
# Test: SPR (ReDCaT); 250 mM NaCl; 10 mM HEPES, 3 mM EDTA, 0.05% Tween 20, NaCl 150 mM (SmpO49 screens), 300 mM (SmpO45, SmpO408, SmpOUNa screens) or 250 mM (Table S4); pH and temperature not stated; protein 1 uM; high values mean tight binding
# Conditions: protein: recombinant; tags: His6-TEV, cleaved; chain copies: 4
row,Binder,binding signal
1,B2,21.6 %Rmax
2,B20,0.4 %Rmax
3,B22,1.6 %Rmax
4,B25,37.5 %Rmax
5,B36,0.8 %Rmax

# Biological target: T3, SmpOUNa (plasmid pC02)
# T3 chain: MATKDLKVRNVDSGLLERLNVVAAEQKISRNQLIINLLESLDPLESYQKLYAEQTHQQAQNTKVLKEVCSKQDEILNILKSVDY
# Test: as above
# Conditions: protein: recombinant; tags: His6-TEV, cleaved; chain copies: 4
row,Binder,binding signal
1,B2,1.4 %Rmax
2,B22,12.4 %Rmax
3,B25,7.1 %Rmax

# Biological target: T4, SmpO408 (Staphylococcus aureus M0408)
# T4 chain: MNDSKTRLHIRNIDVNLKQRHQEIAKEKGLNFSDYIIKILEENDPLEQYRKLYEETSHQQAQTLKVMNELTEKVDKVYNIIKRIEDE
# Test: as above
# Conditions: protein: recombinant; tags: His6-TEV, cleaved; chain copies: 4
row,Binder,binding signal
1,B2,0.9 %Rmax
2,B20,34.2 %Rmax
3,B22,2.9 %Rmax
4,B25,10.7 %Rmax

# Biological target: T5, SmpOSep (Staphylococcus epidermidis VCU120)
# T5 chain: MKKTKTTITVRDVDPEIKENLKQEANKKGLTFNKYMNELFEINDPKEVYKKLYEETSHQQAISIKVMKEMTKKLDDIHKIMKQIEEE
# Test: as above
# Conditions: protein: recombinant; tags: His6-TEV, cleaved; chain copies: 4
row,Binder,binding signal
1,B2,0.5 %Rmax
2,B11,1.2 %Rmax
3,B25,2.9 %Rmax
4,B36,1.5 %Rmax

# Biological target: T6, SmpO49-F7K (Staphylococcus aureus plasmid pWBG749, UniProt UPI0001BEA96A 1-84, F7K)
# T6 sequence: T1 sequence with F7K
# Test: as above
# Conditions: protein: recombinant; tags: His6-TEV, cleaved; chain copies: 4
row,Binder,binding signal
1,B2,26.1 %Rmax
2,B22,3.5 %Rmax
3,B25,31.3 %Rmax

# Biological target: T2, SmpO45
# Test: SPR (ReDCaT); 300 mM NaCl; 10 mM HEPES, 3 mM EDTA, 0.05% Tween 20, NaCl 150 mM (SmpO49 screens), 300 mM (SmpO45, SmpO408, SmpOUNa screens) or 250 mM (Table S4); pH and temperature not stated; protein 1 uM; high values mean tight binding
# Conditions: protein: recombinant; tags: His6-TEV, cleaved; chain copies: 4
# Summary of the method: as §1, with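 “300” for “150”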
row,Binder,binding signal
1,B4,32.56 ± 0.0519 %Rmax
2,B6,13.5 ± 0.663 %Rmax
3,B7,30.8 ± 1.19 %Rmax
4,B8,29.4 ± 1.33 %Rmax
5,B9,31.73 ± 0.268 %Rmax
6,B14,42.58 ± 0.128 %Rmax
7,B16,0.769 ± 0.108 %Rmax
8,B17,38.9 ± 1.1 %Rmax
9,B24,21.2 ± 1.26 %Rmax
10,B25,36.5 ± 3.64 %Rmax
11,B26,31.8 ± 2.19 %Rmax
12,B28,38.6 ± 1.09 %Rmax
13,B29,33.4 ± 0.753 %Rmax
14,B30,0.641 ± 0.0361 %Rmax
15,B31,6.42 ± 0.416 %Rmax
16,B34,0.616 ± 0.0355 %Rmax
17,B35,7.81 ± 0.57 %Rmax
18,B37,29.5 ± 1.43 %Rmax
19,B39,43.4 ± 1.14 %Rmax
20,B42,17.8 ± 1.2 %Rmax

# Biological target: T3, SmpOUNa
# Test: as above
# Conditions: protein: recombinant; tags: His6-TEV, cleaved; chain copies: 4
# Summary of the method: as §1, with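 “300” for “150”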
row,Binder,binding signal
1,B5,5.46 ± 0.605 %Rmax
2,B10,1.29 ± 0.0865 %Rmax
3,B13,2.14 ± 0.24 %Rmax
